Results filed as inconclusive are left out. Calls of active or inactive are those of the source. Calls come from the whole dose curve; as a rule, active = well fitted cell-killing curve with a large enough effect in the repeat runs; inconclusive = weak or mixed curves, or effect the other way; inactive = no such curve, though single readings can be large or run the other way.
assay: qHTS assay to identify small molecule antagonists of the vitamin D receptor (VDR) signaling pathway - cell viability counter screen (AID 743225); details: VDR-bla HEK293T viability, CellTiter-Glo luminescence, 16 h; series mostly up to 61 µM; viability change, negative = cytotoxic: at the top concentration; note: nearly all actives have a fitted effect of over 50% in size
Description: U.S. Tox21 Program National Center for Advancing Translational Sciences [NCATS] NIH Chemical Genomics Center [NCGC] U.S. Environmental Protection Agency [EPA] National Institutes of Environmental Health Sciences [NIEHS] National Toxicology Program [NTP] U.S. Food and Drug Administration [FDA] Tox21 Assay Overview: The vitamin D receptor (VDR), a member of nuclear hormone receptor superfamily, plays a critical role in calcium homeostasis and bone metabolism. It is also involved in cell differentiation and growth, and thrombogenicity. To identify the compounds that inhibit VDR signaling, the VDR-UAS-bla HEK 293T cell line (Invitrogen, Carlsbad, CA, USA) containing a beta-lactamase reporter gene under the control of an upstream activator sequence (UAS) was used to screen the Tox21 10K compound library. The cytotoxicity of the Tox21 compound library against the VDR-bla cell line was tested in parallel by measuring the cell viability using CellTiter-Glo assay (Promega, Madison, WI) in the same wells.
Tox21 Assay Protocol Summary: VDR-bla cells were dispensed at 2,000 cells/5 uL of assay medium per well into black wall/clear-bottom 1536-well plates using a Multidrop Combi (Thermo Fisher Scientific, Waltham, MA) dispenser. After the assay plates were incubated at a 37C and 5% CO2 for 4 h, 23 nL of compounds dissolved in DMSO, positive controls or DMSO only was transferred to the assay plate by a Pintool station (Kalypsys, San Diego, CA), followed by addition of 1 uL of 1-alpha, 25-Dihydroxy Vitamin D3 (3 nM, final concentration in the wells) using a Bioraptr Flying Reagent Dispenser (FRD) workstation (Beckman Coulter, Indianapolis, IN). The plates were incubated at 37C and 5% CO2 for 16 h, and then 1 uL of LiveBLAzerTM B/G FRET substrate was added using a Bioraptr FRD. The plates were incubated at room temperature for 2 h and fluorescence intensity was measured by an Envision plate reader (PerkinElmer, Shelton, CT). For cell viability readout that measures cytotoxicity, 3 ul/well of CellTiter-Glo reagent was added into the assay plates using a Bioraptr FRD. After 30 min incubation at room temperature, the luminescence intensity in the plates was measured using a ViewLux plate reader (PerkinElmer).
% is set by controls: 0 for no effect and ±100 for the full control effect.

Row | Structure (SMILES) | outcome | viability change, negative = cytotoxic
1 | O=[N+]([O-])c1cc([As](=O)(O)O)ccc1O | inactive | –
2 | CCOP(=S)(OCC)Oc1ccc([N+](=O)[O-])cc1 | inactive | –
3 | [N-]=[N+]=CC(=O)OC[C@H](N)C(=O)O | inactive | –
4 | Cl/C=C/Cl | inactive | –
5 | O=C(O)COc1ccccc1 | inactive | –
6 | CN1C(=O)CCS(=O)(=O)C1c1ccc(Cl)cc1 (stereo not given) | – | 1.7% (inactive)
7 | Cc1cccc(C)c1N | inactive | –
8 | Nc1cccc(Cl)c1 | – | -16.7% (inactive)
9 | COc1nc(NC(C)C)nc(NC(C)C)n1 | inactive | –
10 | CCCOC(=O)c1ccccc1C(=O)OCCC | inactive | –
11 | O=C/C=C/c1ccccc1 | inactive | –
12 | O=C(O)C(Br)Br | inactive | –
13 | C=CC(=O)OCCCCCC(C)C | – | -1.74% (inactive)
14 | CN(C)C(=O)Cl | inactive | –
15 | Nc1cc(Cl)cc(Cl)c1 | inactive | –
16 | COP(=S)(OC)Oc1ccc(SC)c(C)c1 | – | 0.896% (inactive)
17 | C/C=C/c1ccc2c(c1)OCO2 | inactive | –
18 | CNc1cnn(-c2cccc(C(F)(F)F)c2)c(=O)c1Cl | inactive | –
19 | O=[N+]([O-])c1ccc(Cl)c(Cl)c1 | inactive | –
20 | N#Cc1cccc(C#N)c1 | inactive | –

Row | Structure (SMILES) | outcome | viability change, negative = cytotoxic
21 | Cc1cccc(N)c1 | inactive | –
22 | NNc1ccccc1 | inactive | –
23 | Cc1ccccc1N | inactive | –
24 | Cc1cc(Cl)ccc1OC(C)C(=O)O (stereo not given) | inactive | –
25 | COC(=O)Nc1cccc(OC(=O)Nc2cccc(C)c2)c1 | inactive | –
26 | OCCCCO | inactive | –
27 | CC(C)CCCCCCOC(=O)c1ccccc1C(=O)OCCCCCCC(C)C | inactive | –
28 | Cc1ccc(N)cc1 | inactive | –
29 | CSc1nnc(C(C)(C)C)c(=O)n1N | – | 5.08% (inactive)
30 | Nc1nc(N)nc(NC2CC2)n1 | inactive | –
31 | Cc1ccc(O)c(C)c1 | inactive | –
32 | O=[N+]([O-])c1ccc(Cl)cc1 | inactive | –
33 | OCc1ccco1 | inactive | –
34 | FC(F)(F)c1ccc(Cl)cc1 | – | 3.81% (inactive)
35 | CNC(=O)Oc1cccc2ccccc12 | inactive | –
36 | CNC(=O)O/N=C(\SC)C(=O)N(C)C | inactive | –
37 | C=CCN=C=S | inactive | –
38 | Clc1cnc(Oc2ccc(Oc3ncc(Cl)cc3Cl)cc2)c(Cl)c1 | inactive | –
39 | COS(=O)(=O)OC | inactive | –
40 | Cc1cccc(C)c1NC(=O)CN1CCCC1=O | inactive | –
